# Source: PubChem BioAssay
# Values joined by “and” are separate entries in the source; they are usually repeats but may differ in a detail not shown here. Identical values can stand only once. Active and inactive are the calls of the source. Rule as the data show it, unless noted: active = inhibition above about 80%; inactive = the rest.
# How the values were obtained:
# [1] = growth inhibition, single agents and combos, HTB85, cell-based, BGB or cisplatin IC20 combos, synergistic combos for chromothripsis tumors (AID 1671453); conditions: HTB85 osteosarcoma cells, drug combinations, stronger effect = higher value;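 also: cells exposed for 96 hours before readout; 0% = vehicle DMSO and 100% = high DMSO killing control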
# [2] = growth inhibition, single agents and combos, CRL2098, cell-based, BGB or cisplatin IC20 combos, synergistic combos for chromothripsis tumors (AID 1671454); conditions: CRL2098 osteosarcoma cells, drug combinations, stronger effect = higher value;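 also: cells exposed for 96 h before readout; 0% = vehicle DMSO and 100% = killing by high DMSO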
# [3] = growth inhibition, single agents and combos, HD-MB03, cell-based, BGB or cisplatin IC20 combos, synergistic combos for chromothripsis tumors (AID 1671455; in the data active = inhibition above about 83%;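 also: 0% = vehicle DMSO and 100% = high DMSO as cytotoxic control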); conditions: HD-MB03 medulloblastoma cells, stronger effect = higher value
# [4] = growth inhibition, single agents and combos, UWB1.289, cell-based, BGB or cisplatin combos, synergistic combos for chromothripsis tumors (AID 1671456); conditions: UWB1.289 ovarian carcinoma cells, stronger effect = higher value;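 also: cells exposed to compound for four days; 0% = vehicle DMSO and 100% = killing by high DMSO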
# [5] = growth inhibition, single agents and combos, LFS_MB_2R, cell-based, cisplatin combos, synergistic combos for chromothripsis tumors (AID 1671457); conditions: LFS_MB_2R medulloblastoma cells, stronger effect = higher value;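 also: cells exposed to compound for four days before readout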
# [6] = growth inhibition, MDA-MB-436, cell-based, BGB or cisplatin combos, synergistic combos for chromothripsis tumors (AID 1671458; call rule not given here;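 also: cells exposed for 96 hours; 0% = vehicle DMSO and 100% = killing by high DMSO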); conditions: MDA-MB-436 breast carcinoma growth inhibition, drug combinations, stronger effect = higher value
# [7] = UWB1.289_BRCA1 ovarian cancer growth, cell-based, BGB or cisplatin combinations (AID 1671459); conditions: UWB1.289 BRCA1 ovarian carcinoma, drug combinations, stronger effect = higher value
# [8] = drug combination toxicity in non-malignant astrocytes – cell-based, BGB or cisplatin IC20 combos, cytotoxicity control for chromothriptic childhood tumor combination screen (AID 1671460); conditions: Human astrocytes, viability inhibition, drug combinations, at 0.5 µM, stronger effect = higher value;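 also: cells exposed to compounds for 96 hours before viability readout; 0% = vehicle and 100% = killing control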
# [9] = BT084 cell growth, single and combined drugs, ICGC_MB145, cisplatin and BGB IC40 combos (AID 1671461); conditions: BT084 medulloblastoma cells, drug combinations, stronger effect = higher value;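 also: cells exposed to drugs for 96 hours; 0% = vehicle DMSO and 100% = high DMSO full killing control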
# [10] = RCMB18 cell growth, single agent and combined, cisplatin and BGB IC40 combos (AID 1671462); conditions: RCMB18 medulloblastoma cells, stronger effect = higher value;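 also: cells exposed to compound for four days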
# [11] = CRL1545 cell growth, single agent and combined, cisplatin and BGB IC20 combos (AID 1671464); conditions: CRL1545 osteosarcoma cells, stronger effect = higher value;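 also: cells exposed to compound for 96 hours before readout; 0% = vehicle DMSO and 100% = high DMSO killing control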
# F380Y = experiment: BK channel mutant inhibitors and activators – cell-based, U2OS BacMam, thallium flux, beta subunits, selectivity assay, profiling panel (AID 1259406;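 active = thallium flux through the channel raised or lowered by more than 3 SD from vehicle-only wells, actives on both sides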;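 also: initial slope of Thallos dye fluorescence rise after thallium is added; log ratio against the mean of 0.3% DMSO vehicle wells on the same plate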); conditions: U2OS BacMam BK variants, at 30 µM
# F380Y/beta1 = experiment: as above; conditions: U2OS BacMam BK variants, at 30 µM
# [12] = galactose survival enhancers in mitochondrial complex I cybrids – cell-based, galactose medium, ATP luminescence, primary screen (AID 1645843;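 active = z-score of at least 1.8 in each of two replicates, scored against plate mean and spread of sample wells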;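 also: positive z means more ATP and so rescue of galactose-driven cybrid death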); conditions: complex I mutant cybrid cells, 72 h, stronger effect = higher value
# [13] = target: NAD(+) hydrolase SARM1 (Homo sapiens) (UniProt Q6SZW1); experiment: blocking NAD cleavage by SARM1 SAM-TIR – cell lysate, NAD-Glo luminescence (AID 1508614;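 active = compound whose remaining NAD level is above about 45 nM, limit read from the data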;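 also: higher remaining NAD means stronger inhibition of SARM1 NADase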); conditions: SAM-TIR HEK293T lysate NADase, at 1 µM, stronger effect = higher value
# [14] = target: Mitogen-activated protein kinase 7 (Homo sapiens) (UniProt Q13164); experiment: Gal4-ERK5 driven luciferase induction – cell-based, HTS, primary screen (AID 1508626;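 active = luciferase signal above three times the same-plate solvent-only control wells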;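 also: luciferase driven by Gal4-ERK5 fusion binding five Gal4 sites before minimal TATA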); conditions: HeLa Gal4-ERK5 transactivation, 18 h, at 5 µM, stronger effect = higher value
# [15] = measured here: combination with cisplatin, at 0.5 µM
# Sequence of NAD(+) hydrolase SARM1 (Homo sapiens) (Q6SZW1 whole entry, looked up, the tested form may be a part): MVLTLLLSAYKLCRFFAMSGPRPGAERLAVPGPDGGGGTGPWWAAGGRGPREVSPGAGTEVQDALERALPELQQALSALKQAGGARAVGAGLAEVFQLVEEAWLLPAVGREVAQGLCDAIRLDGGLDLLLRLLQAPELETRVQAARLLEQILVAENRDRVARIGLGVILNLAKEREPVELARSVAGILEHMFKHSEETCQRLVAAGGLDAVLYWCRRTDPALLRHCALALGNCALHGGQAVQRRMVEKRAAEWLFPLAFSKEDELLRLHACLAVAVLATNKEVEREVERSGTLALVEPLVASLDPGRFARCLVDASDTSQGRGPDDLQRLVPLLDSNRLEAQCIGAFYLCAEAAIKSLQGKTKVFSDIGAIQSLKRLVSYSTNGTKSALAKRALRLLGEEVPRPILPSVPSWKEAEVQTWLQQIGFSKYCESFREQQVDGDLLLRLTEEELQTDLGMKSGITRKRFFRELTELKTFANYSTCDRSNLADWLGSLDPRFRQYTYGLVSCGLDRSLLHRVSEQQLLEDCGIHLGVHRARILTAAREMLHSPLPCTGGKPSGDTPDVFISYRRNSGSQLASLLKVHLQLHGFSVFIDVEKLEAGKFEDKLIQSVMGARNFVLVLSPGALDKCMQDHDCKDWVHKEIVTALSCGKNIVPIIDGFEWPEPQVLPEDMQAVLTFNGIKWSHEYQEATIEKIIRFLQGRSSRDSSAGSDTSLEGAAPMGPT
# Sequence of Mitogen-activated protein kinase 7 (Homo sapiens) (Q13164 whole entry, looked up, the tested form may be a part): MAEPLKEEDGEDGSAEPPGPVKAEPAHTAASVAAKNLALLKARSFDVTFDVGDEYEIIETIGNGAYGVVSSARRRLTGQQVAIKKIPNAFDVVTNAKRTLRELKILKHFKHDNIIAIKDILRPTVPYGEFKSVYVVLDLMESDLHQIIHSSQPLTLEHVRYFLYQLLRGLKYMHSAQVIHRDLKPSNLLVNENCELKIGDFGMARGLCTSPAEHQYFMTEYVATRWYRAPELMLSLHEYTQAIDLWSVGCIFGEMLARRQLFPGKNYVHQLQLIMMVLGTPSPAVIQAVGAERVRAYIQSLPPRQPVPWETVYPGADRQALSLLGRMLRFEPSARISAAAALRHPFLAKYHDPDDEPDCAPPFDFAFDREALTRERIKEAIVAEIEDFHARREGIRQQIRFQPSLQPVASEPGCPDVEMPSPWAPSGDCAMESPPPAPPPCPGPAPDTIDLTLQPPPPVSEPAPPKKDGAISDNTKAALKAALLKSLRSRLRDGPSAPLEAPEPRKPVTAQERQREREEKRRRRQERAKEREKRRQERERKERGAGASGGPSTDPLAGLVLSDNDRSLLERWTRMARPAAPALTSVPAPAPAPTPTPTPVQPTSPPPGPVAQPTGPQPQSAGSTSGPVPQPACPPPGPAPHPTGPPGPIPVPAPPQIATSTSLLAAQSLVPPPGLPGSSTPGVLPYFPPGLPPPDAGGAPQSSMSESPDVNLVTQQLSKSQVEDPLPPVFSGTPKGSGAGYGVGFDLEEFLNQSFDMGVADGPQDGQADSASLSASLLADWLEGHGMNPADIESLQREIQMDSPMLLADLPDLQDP
smiles,measurement,setting,value
Cn1nnc2c(C(N)=O)ncn2c1=O,inhibition,"[1]; measured here: with cisplatin IC20, at 5 µM",-15.9% and 29.4%
same,inhibition,"[1]; single agent, at 5 µM",7.64% and -1.96%
same,inhibition,[2]; at 0.5 µM,-9.21% (inactive) and -17.1% (inactive)
same,inhibition,"[2]; measured here: combination with BGB at IC20, at 0.5 µM",-17.8% and -2.5%
same,inhibition,"[2]; measured here: combination with cisplatin at IC20, at 0.5 µM",7.75% and -28.9%
same,inhibition,[3]; at 0.5 µM,-0.81% (inactive) and -5.74% (inactive)
same,inhibition,"[3]; measured here: combo with BGB at IC20, at 0.5 µM",-12.4% and -6.59%
same,inhibition,"[3]; measured here: combo with cisplatin at IC20, at 0.5 µM",4.26% and -10.3%
same,inhibition,[4]; at 0.5 µM,10.5% (inactive) and 0.13% (inactive)
same,inhibition,"[4]; measured here: inhibition with BGB combination, at 0.05 µM",4.75% and -18.9%
same,inhibition,"[4]; measured here: inhibition with cisplatin combination, at 0.05 µM",25.6% and -6.43%
same,inhibition,[5]; at 0.5 µM,7.22% (inactive) and -24.1% (inactive)
same,inhibition,[5]; [15],1.03% and -18.7%
same,inhibition,"[5]; measured here: combination with cisplatin, at 5 µM",8.16% and -14%
same,inhibition,[6]; at 0.5 µM,6.91% (inactive) and -16.3% (inactive)
same,inhibition,"[6]; measured here: BGB combination, at 0.5 µM",12.9% and -14.6%
same,inhibition,"[6]; measured here: BGB combination, at 5 µM",4.06% and -13.6%
same,inhibition,"[6]; measured here: cisplatin combination, at 0.5 µM",2.96% and -35.2%
same,inhibition,"[6]; measured here: cisplatin combination, at 5 µM",1.26% and -29.8%
same,inhibition,"[7]; BGB combination, concentration series, at 5 µM",6.41% and 2.63%
same,inhibition,[7]; at 0.5 µM,6.2% (inactive) and -1.71% (inactive)
same,inhibition,"[7]; cisplatin combination, concentration series, at 5 µM",-10.8% and 7.27%
same,inhibition,[8],14.2% (inactive) and -4.55% (inactive)
same,inhibition,[8]; measured here: combo with BGB IC20,6.32% and -9.95%
same,inhibition,[8]; measured here: combo with cisplatin IC20,16.8% and -6.6%
same,inhibition,[9]; at 0.5 µM,-1.52% (inactive) and -18.4% (inactive)
same,inhibition,"[9]; cisplatin combination, at 0.5 µM",-21% and -7.48%
same,inhibition,"[9]; cisplatin combination, at 5 µM",1.38% and -35.6%
same,inhibition,"[9]; measured here: BGB IC40 combination 0.05 uM, at 0.05 µM",-9.43% and 0.326%
same,inhibition,"[9]; single agent, at 5 µM",8.38% and -21.4%
same,inhibition,[10]; at 0.5 µM,-3.58% (inactive) and -13.6% (inactive)
same,inhibition,"[10]; cisplatin combo, at 5 µM",-29.7% and 13.3%
same,inhibition,"[10]; measured here: BGB IC40 combination, at 0.05 µM",7.57% and -3.63%
same,inhibition,[10]; [15],-5.87% and -11.2%
same,inhibition,"[10]; single agent, at 5 µM",-2.81% and -25.8%
same,inhibition,[11]; at 0.5 µM,-15.1% (inactive) and -33.6% (inactive)
same,inhibition,"[11]; measured here: with BGB IC20 combination, at 0.5 µM",-16.2% and -3.96%
same,inhibition,"[11]; measured here: with cisplatin IC20 combination, at 0.5 µM",-16.4% and -48.4%
same,inhibition,"[11]; single agent, at 0.05 µM",-25.4% and 17.1%
same,inhibition,"[11]; single agent, at 5 µM",-10.6% and 18.5%
same,log fold change Tl+ flux,F380Y,-0.0478 (inactive)
same,log fold change Tl+ flux,F380Y/beta1,-0.022 (inactive)
Cc1cccc(C)c1NC(=O)C(C)N (stereo unspecified),z-score,[12],0.04 (inactive) and 0.79 (inactive)
same,log fold change Tl+ flux,F380Y,-0.00461 (inactive)
same,log fold change Tl+ flux,F380Y/beta1,-0.0545 (inactive)
CC(C(=O)O)c1ccc(CC2CCCC2=O)cc1 (stereo unspecified),remaining NAD,[13],10 nM (inactive)
same,z-score,[12],0.695 (inactive) and 0.805 (inactive)
same,log fold change Tl+ flux,F380Y,-0.0107 (inactive)
same,log fold change Tl+ flux,F380Y/beta1,-0.0699 (inactive)
CCN1CCC[C@H]1CNC(=O)c1cc(S(N)(=O)=O)ccc1OC,z-score,[12],0.65 (inactive) and 0.075 (inactive) and 0.505 (inactive)
same,log fold change Tl+ flux,F380Y,-0.0719 (inactive)
same,log fold change Tl+ flux,F380Y/beta1,0.000794 (inactive)
CN(C)CC[C@@H](c1ccc(Br)cc1)c1ccccn1,z-score,[12],-0.265 (inactive)
same,log fold change Tl+ flux,F380Y,0.102 (inactive)
same,log fold change Tl+ flux,F380Y/beta1,0.0384 (inactive)
CCN1CCCC1CNC(=O)c1cc(S(=O)(=O)CC)c(N)cc1OC (stereo unspecified),remaining NAD,[13],10 nM (inactive)
same,z-score,[12],0.105 (inactive) and 0.58 (inactive) and -0.055 (inactive)
same,log fold change Tl+ flux,F380Y,0.00396 (inactive)
same,log fold change Tl+ flux,F380Y/beta1,0.016 (inactive)
CN(C)CC/C=C1/c2ccccc2COc2ccc(CC(=O)O)cc21,z-score,[12],0.505 (inactive)
same,log fold change Tl+ flux,F380Y,0.0275 (inactive)
same,log fold change Tl+ flux,F380Y/beta1,0.0119 (inactive)
NC(=O)OCC(COC(N)=O)c1ccccc1,luciferase signal,[14],112 AU (inactive)
same,z-score,[12],0.13 (inactive) and 0.59 (inactive) and 0.445 (inactive)
same,log fold change Tl+ flux,F380Y,-0.103 (inactive)
same,log fold change Tl+ flux,F380Y/beta1,-0.0115 (inactive)
